High-throughput results as filed in PubChem.
KB-V1 cytotox: kills drug-selected multidrug resistant KB-V1 cells | hit rate 3.4% among 400,000 | Potency, µM (top dose mostly 46.1 µM), most hits filed as cytotoxic | KB-V1 MDR cells viability, CellTiter-Glo, 72 h; further: on the % scale 0 is the no-effect control and ±100 the full control effect; nearly all actives have a fitted effect of over 60% in size
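Cytotoxicity toward P-gp-expressing KB-V1 cells was determined as loss of CellTiter-Glo luminescence after 72 h at 37 degrees C. Compounds were tested in quantitative HTS format across a concentration range, with curves fitted to normalized data.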
S2 tox: reduces viability in counter-screen for ATXN expression inhibitors; S2 cells (HEK-293 line with an ATXN2-luciferase reporter) viability, CellTiter-Fluor protease fluorescence, 24 h; Potency, µM (doses to about 56.7 µM), actives largely listed as cytotoxic; hit rate 0.49% among 400,000; AID 651635; further: nearly all actives have a fitted effect of over 40% in size
TGFb SMAD3 inh: TGF-b pathway inhibition | HepG2 CAGA-GFP TGF-b/SMAD3 reporter, GFP fluorescence, 18 h; TGF-beta stimulated, 500 pg/mL final | Potency, µM (series often up to 46.1 µM), for inactives: top-dose activity, negative = inhibition, hits mostly inhibitors | AID 588855 | hit rate 1.2% among 410,000; further: on the % scale 0 is the no-effect control and ±100 the full control effect; nearly all actives have a fitted effect of over 65% in size
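HEPG2 CAGA-GFP, 1000 cells/well; 2 h settle, 37 C; cpd via pin tool; TGF-b 500 pg/mL final; 18 h, 37 C; GFP imaging ex488/em500-530; %Activity normalised to -TGF-b and +DMSO controls; CRC fit, curve class.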
ATXN2 expr inh: reduces ATXN2 reporter expression in HEK-293 cells; HEK-293 ATXN2-luciferase reporter, luminescence, 24 h; Potency, µM (doses to about 57 µM), inactives show at the highest dose activity change, negative = inhibition, actives largely listed as inhibitors; hit rate 0.72% among 360,000; AID 1745845; further: on the % scale 0 is the no-effect control and ±100 the full control effect; nearly all actives have a fitted effect of over 55% in size
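ATXN2-luciferase reporter cells (luciferase flanked by upstream and downstream ATXN2 gene portions) were treated 24 h at 37 °C with compounds at up to 57 uM. SteadyGlo luminescence gave expression; GF-AFC fluorescence gave viability.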
HepG2 viability: kills HepG2 cells in TGF-b inhibitor counter-screen; HepG2 CAGA-GFP viability, ATP luminescence, 18 h; Potency, µM (highest dose often 46.1 µM), inactives show at the highest dose activity change, negative = cytotoxicity, most hits filed as cytotoxic; hit rate 0.76% among 410,000; AID 588856
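HepG2 CAGA-GFP cells (1000/well, DMEM with 1% FBS) received compound, then TGF-beta at 500 pg/mL final, and were incubated 18 hours at 37 degrees C. Viability was read by CellTiter-Glo luminescence. Media-only wells were set as complete cell-killing and DMSO as no toxicity.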
KB-3-1 tox: KB-3-1 parental cell cytotoxicity; Potency, µM (highest dose often 46.1 µM), hits mostly cytotoxic; KB-3-1 viability, CellTiter-Glo ATP luminescence, 72 h; hit rate 1.4% among 400,000; further: on the % scale 0 is the no-effect control and ±100 the full control effect; nearly all actives have a fitted effect of over 60% in size
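Viability of parental KB-3-1 cells, measured by CellTiter-Glo luminescence, followed a 72 h incubation at 37 °C with pinned compounds in phenol-red-free DMEM containing 10% FBS.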
An asterisk follows results filed as active; i = inactive; u = inconclusive; x = not tested or not shown; ! = repeats disagree; [ ] = dose if it differs, or a comment. Only some compounds are listed: those with a hit (about 5.9% of all), similar ones and a draw of the others. The call rests on the fitted dose curve; in most records, active means well fitted curve in the direction sought with a large enough effect; inconclusive means small, poorly fitted or top-dose-only effect, or another doubt; inactive means no such curve, though single readings can be large; an effect the other way counts as inactive or inconclusive. Potency means the concentration at half of the fitted maximal effect.

SMILES | KB-V1 cytotox | S2 tox | TGFb SMAD3 inh | ATXN2 expr inh | HepG2 viability | KB-3-1 tox
CCOc1cc(CNCCSc2nnnn2-c2ccccc2)ccc1OC | i | u | -0.6% | -19.0% | -21.9% | i
CCc1cccc(C)c1NC(=O)CN1CCCN(Cc2ccccc2Cl)S1(=O)=O | i | x | 0.0% | x | -13.5% | u
O=c1[nH]c(=O)n([C@H]2C[C@H](O)[C@@H](CO)O2)cc1F | u | u | -3.2% | 7.94µM*! | -4.5% | u
COc1ccc(NC(=O)COc2cc(C)cc(C)c2)cc1S(=O)(=O)N1CCCCC1 | 18.4µM* | i | -24.5% | -25.6% | 5.8% | u
Cc1ccc(CNC(=O)[C@]2(C(F)(F)F)C[C@H](CCc3ccccc3)CCCO2)o1 | x | x | -10.0% | x | -20.7% | x
CCN1Cc2cccc(C(=O)Nc3ccc(F)cc3)c2C1=O | i | i | 0.5% | 1.2% | -11.2% | i
CN(c1ccccc1)S(=O)(=O)c1cccc(NC(=O)CSc2nncs2)c1 | 4.11µM* | i | u | -12.3% | 8.2% | u
CCc1ccc(CNCc2c(C(=O)O)n(Cc3ccc(C)cc3)c3cc(C)ccc23)cc1 | i | x | 15.8µM* | -9.7% | 17.8µM* | 18.4µM*
O=c1c(Cc2ccccc2)c(O)c2cccc3c4c(n1c23)CCCC4 | i | u | 14.1µM* | -6.3% | -33.8% | i
CC(C)C[C@H](NC(=O)c1[nH]cnc1C(=O)N[C@@H](Cc1ccccc1)C(=O)OC(C)(C)C)C(=O)OC(C)(C)C | i | x | 11.2µM* | u | -31.3% | u
C=CCNc1nc(-c2sc(NC(C)=O)nc2C)cs1 | u | i | 2.9% | 16.1% | -7.5% | i
CC(=O)c1ccc(Nc2cc(C)nc3c(C)cccc23)cc1 | 2.91µM* | u | -18.9% | x | -20.8% | i
Clc1ccc(/C=N/Nc2nnc(-c3ncc[nH]3)c3ccccc23)cc1 | 7.31µM* | i | 16.9% | 14.5% | -34.3% | i
COc1cc(OC)cc(-c2nnc(SCC(=O)N(C(C)C)C(C)C)o2)c1 | i | i | 2.2% | 1.8% | -3.4% | i
CC(C)(C)OC(=O)N1CCC(c2c(C(=O)NC3CCCCC3)cnn2-c2ccc(F)cc2F)CC1 | i | x | -29.3% | x | -1.3% | i
Cc1cc2ccc3ccccc3c2cc1CN(C)C | i | i | 15.8µM* | 28.5% | -39.3% | i
Cc1ccc2nc3[nH]c(=O)[nH]c(=O)c3c(N)c2c1 | u | i | 3.8% | 16.8% | -0.9% | u
COc1cc(-c2cc(-c3ccc(O)cc3)nc(N)c2C#N)ccc1O | u | i | -8.1% | 27.4% | -25.4% | u
O=C(Cc1ccc(-c2ccccc2)cc1)NNC(=S)NCc1ccco1 | 8.2µM* | i | -0.2% | -6.0% | -6.9% | i
Cc1onc(-c2c(Cl)cccc2Cl)c1C(=O)Cl | x | i | x | 5.5% | x | x
Cc1ccc(O)c(NC(=O)c2ccc(Br)c(S(=O)(=O)N3CCCCC3)c2)c1 | u | u | u | u | 14.1µM* | i
COc1ccccc1NC(=O)CN1CCN(CC(=O)Nc2ccc(F)c(F)c2)CC1 | i | i | 6.31µM* | 5.8% | -53.5% | i
CCOc1cccc(-c2cc(C(=O)Nc3ccon3)c3ccccc3n2)c1 | 16.4µM* | i | 1.8% | -23.8% | -7.3% | i
C[C@H]1CN([C@@H](C)CO)C(=O)c2cccc(NC(=O)Nc3ccc(C(F)(F)F)cc3)c2O[C@@H]1CN(C)C(=O)Nc1ccc(F)cc1 | i | 12.6µM* | u | 20µM* | -89.2% | u
O=C(O)c1cc(OCc2ccccc2)cc(OCc2ccccc2)c1 | u | i | -4.8% | u | 2.7% | i
SMILES | KB-V1 cytotox | S2 tox | TGFb SMAD3 inh | ATXN2 expr inh | HepG2 viability | KB-3-1 tox
O=C(NCc1ccco1)c1ccc(CS(=O)(=O)Cc2ccc(Cl)cc2)o1 | 14.6µM* | i | -2.3% | 6.5% | -3.0% | i
COc1cc(Nc2c3c(nc4ccccc24)CCCC3)cc(OC)c1OC | i | u | -7.3% | 34.7% | -48.6% | u
COc1ccc(CN(C)C(=O)CNC(=O)c2sc3ccccc3c2Cl)c(OC)c1OC | 5.8µM* | u | -12.2% | -5.6% | -0.9% | u
CC(C)NC(=O)c1cn([C@H]2CC[C@@H](NC(=O)/C=C/c3cccs3)CC2)nn1 | x | i | x | x | x | x
Cc1[nH]c2ccccc2c1CCNCc1ccc(C=CC(=O)NO)cc1 | x | x | x | 119.6% | x | x
COc1cccc(N/C(SC)=C(/C#N)C(=O)NCc2cccs2)c1 | u | x | 5.7% | -13.8% | -3.4% | i
O=C(NN1C(=O)C2C3c4ccccc4C(c4ccccc43)C2C1=O)c1ccc(Cl)cc1 (centres undefined) | 16.4µM* | i | u | -19.7% | -27.8% | i
Cc1ccc2c(c1)CCCN2C(=O)c1cccs1 | 16.4µM* | u | u | 10.5% | 0.0% | i
C[N+]1(CC(=O)c2ccc(Br)cc2)CCOCC1 | i | x | -14.9% | x | -2.2% | i
CN(C)S(=O)(=O)c1cccc(NC(=O)c2ccc(COc3ccccc3)cc2)c1 | u | 12.6µM* | -20.8% | u | -32.8% | u
CCOC(=O)c1c(C)sc2c1N(C(=O)CN(CC)CC)c1ccccc1S2 | i | u | -7.0% | -10.3% | -36.3% | i
Nc1nc(N2CCN(Cc3ccccc3)CC2)n[nH]1 | i | i | -4.0% | 10.1% | -8.8% | i
COc1ccc(NC2CCCN(C(=O)COc3ccc(Cl)cc3C)C2)cc1OC (centres undefined) | 7.31µM* | i | -23.1% | -11.2% | -25.0% | i
